# PubChem BioAssay (NCI)
# This is part of a sample that, as a whole, favours compounds with a hit. Of some 83,000 tested, about 20% had one in any assay.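 Method: cells in 96-well plates; compound added at one concentration; 48 h incubation; percent growth measured; values under 10 scored active.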 A number with no mark means an inactive call. The source made the active and inactive calls.
# Tested on: SF-295 CNS
# Experiment: NCI-60 one-dose screen, 48 h (100 = growth as untreated, 0 = no growth, -100 = all killed)
# Conditions: 10 µM unless noted
row,Compound,growth
1,COC(=O)c1sccc1-c1cc(O)c(C(=O)Nc2ccccc2)s1,99.4%
2,O=C(C1=Cc2cc3ccccc3n2Cc2cnnn21)c1ccc(F)cc1,97.8%
3,Cc1cccc(N2C(=O)/C(=C/C(Cl)=C/c3ccc([N+](=O)[O-])cc3)SC2=S)c1C,22.3%
4,CS(=O)/C(C#N)=C\C=C\c1cccc(Cl)c1 (stereo not given),32.5%
5,CCOC(=O)/C=C1\S/C(=N\Nc2cc(=O)[nH]c3ccc(Br)cc23)N(c2ccccc2)C1=O,100%
6,Cc1ccc2nc(-c3ccc(C(=O)N/N=C/c4ccc([N+](=O)[O-])cc4)cc3)[nH]c2c1,111%
7,COc1ccc(/C=C/C(c2cc(OC)c(OC)c(OC)c2)n2cncn2)cc1O (stereo not given),1.43% (active)
8,CCCCCCCCCCCCCCCCCCOc1ccccc1CC(=O)NCC[N+](C)(C)C,52.1%
9,CCOC(=O)c1c(C)nc2ccccc2c1/C=C/c1ccc(F)cc1,67.7%
10,N#Cc1c(-c2ccccc2)cc(-c2ccccc2)n(CCCCC(=O)NO)c1=O,1.64% (active)
11,COc1cc(Cc2cc(OC)c(O)c(OC)c2)cc(OC)c1O,62.2%
12,COc1cc(/C=C/c2cc(/C=C/c3ccc(O)c(OC)c3)n(C(=O)Nc3ccc(Cl)cc3)n2)ccc1O,-21.9% (active)
13,NS(=O)(=O)c1ccc(C(=O)NN2C(=O)c3ccccc3C2=O)cc1,98.7%
14,CS(=O)(=O)c1ccc(-c2nc3ccccc3n2CC(=O)N/N=C/c2ccccc2)cc1,94.2%
15,CCn1cc(C(=O)N/N=C/c2cccc(F)c2)c(=O)c2cc(F)c(N3CCNC(C)C3)c(F)c21 (stereo not given),75.7%
16,CCCC(=O)NC(c1ccc2c(c1)OCO2)c1cc(Cl)c2cccnc2c1O (stereo not given),12.7%
17,O=C(c1cccc(N2CCOCC2)n1)c1c[nH]c2ccccc12,100%
18,Cc1cc(C(=O)CCCC(=O)c2cc(C)c(O)c(C)c2)cc(C)c1O,99.9%
19,O=C(/C=C/c1ccccc1)c1cccc2ccccc12,34.8%
20,CNC(=O)c1cc(Oc2ccc3c(c2)sc2nc(-c4ccc(NC(=O)[C@@H](NC(=O)OC)C(C)C)cc4)cn23)ccn1,68.7%

row,Compound,growth
1,FC(F)(F)c1[nH]ncc1-c1nc2ccc3[nH]ncc3c2c2c1CCCC2,24.3%
2,COC(=O)c1ccc2c(c1)c1c(C)c3cnccc3c(C)c1n2C,-10.5% (active)
3,CC1=C2[C@@H](CC1)[C@]1(C)O[C@@](C3CCNCC3)(C[C@H]1OC(=O)CO)[C@H]2OC(=O)/C=C/c1ccccc1,90.9%
4,CCOC(=O)CC1CSC(N/N=C/c2ccc(F)c(Br)c2)=N1 (stereo not given),96.8%
5,O=C1/C(=C/c2cccc(Br)c2)COc2ccc(O)cc21,100%
6,O=C(Cn1nc(-c2cccc3ccccc23)ccc1=O)NCc1cccc(Cl)c1,18.7% [50 µM]
7,COc1cc(O)c2c(=O)c3c(CC=C(C)C)cc(OC)c(O)c3oc2c1,42.2%
8,Nc1ccc(Br)cc1C(F)(F)F,119%
9,O=C(Nc1ccc(Oc2cccc(Cl)c2)c(Cl)c1)c1cccnn1,82.2%
10,COc1cccc(-c2cn3nc(-c4cn(C)c5ccccc45)sc3n2)c1,96.3%
11,c1ccc(-c2c(-c3ccccc3)[n+](Cc3ccc4ccccc4c3)cn2Cc2ccc3ccccc3c2)cc1,-97.9% (active)
12,COc1ccc(C2[C@@H](c3ccccc3)C(=O)N2c2cc(OC)c(OC)c(OC)c2)cc1F (stereo not given in full),0.875% (active)
13,CC(C)CCC[C@@H](C)[C@H]1CC[C@H]2[C@@H]3CC=C4c5sc(Nc6cc(C(F)(F)F)cc(C(F)(F)F)c6)nc5CC[C@]4(C)[C@H]3CC[C@]12C,104%
14,Nc1cc(C(=O)O)cc(-n2c(O)c(C=C3N=c4ccccc4=N3)sc2=S)c1,101%
15,COc1cccc(CNc2c3ccccc3nc3ccccc23)c1OC,33%
16,Clc1ccc(Nc2ncc(Cc3cccc(Cl)c3Cl)s2)cc1,100%
17,CCOC(=O)c1cnn(CC(C)O)c1NC(=O)NCc1cccc(F)c1 (stereo not given),99.9%
18,C=C1C(=O)O[C@@H]2C3C(=C(C)CC[C@@H]12)CC1O[C@]13C (stereo not given in full),102% [6.75 µM]
19,CCOC(=O)C1=C(c2ccccc2)N=C2N(c3ccccc3)N=C(C(C)=O)N2C1c1ccc(F)cc1 (stereo not given),98.6%
20,CCCOC(=O)Nc1nc2ccc(SCC)cc2s1,80.8%
